Screening results deposited in PubChem BioAssay by National Center for Advancing Translational Sciences (NCATS).
Rows were chosen to be rich in hits. Some 8.7% of all compounds tested hit in one or more screens of this group.
G9a inh: G9a (human) methyltransferase inhibition. Q96KQ7. G9a H3K9 monomethylation, AlphaScreen, 2 h. Potency, µM (highest dose often 102 µM), usual class: inhibitors. 350,000 tested, 8.8% active. AID 504332; note: nearly all actives have a fitted effect of over 75% in size
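Quantitative HTS format: methyltransferase activity on a biotin-tagged H3K9 peptide is measured by AlphaScreen, using a rabbit anti-monomethyl-H3K9 antibody with streptavidin donor and anti-IgG acceptor beads. Final levels are 20 nM enzyme, 500 nM peptide, 20 uM SAM; 2 h RT.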
JMJD2A Tudor: inhibitors of human JMJD2A Tudor domain; AID 504339; 390,000 tested, 4.4% active; Potency, µM (top dose mostly 114 µM), actives largely listed as inhibitors; AlphaScreen JMJD2A-Tudor / H3K4me3 peptide binding; note: nearly all actives have a fitted effect of over 50% in size
Target sequence (O75164 whole entry, looked up, the tested form may be a part): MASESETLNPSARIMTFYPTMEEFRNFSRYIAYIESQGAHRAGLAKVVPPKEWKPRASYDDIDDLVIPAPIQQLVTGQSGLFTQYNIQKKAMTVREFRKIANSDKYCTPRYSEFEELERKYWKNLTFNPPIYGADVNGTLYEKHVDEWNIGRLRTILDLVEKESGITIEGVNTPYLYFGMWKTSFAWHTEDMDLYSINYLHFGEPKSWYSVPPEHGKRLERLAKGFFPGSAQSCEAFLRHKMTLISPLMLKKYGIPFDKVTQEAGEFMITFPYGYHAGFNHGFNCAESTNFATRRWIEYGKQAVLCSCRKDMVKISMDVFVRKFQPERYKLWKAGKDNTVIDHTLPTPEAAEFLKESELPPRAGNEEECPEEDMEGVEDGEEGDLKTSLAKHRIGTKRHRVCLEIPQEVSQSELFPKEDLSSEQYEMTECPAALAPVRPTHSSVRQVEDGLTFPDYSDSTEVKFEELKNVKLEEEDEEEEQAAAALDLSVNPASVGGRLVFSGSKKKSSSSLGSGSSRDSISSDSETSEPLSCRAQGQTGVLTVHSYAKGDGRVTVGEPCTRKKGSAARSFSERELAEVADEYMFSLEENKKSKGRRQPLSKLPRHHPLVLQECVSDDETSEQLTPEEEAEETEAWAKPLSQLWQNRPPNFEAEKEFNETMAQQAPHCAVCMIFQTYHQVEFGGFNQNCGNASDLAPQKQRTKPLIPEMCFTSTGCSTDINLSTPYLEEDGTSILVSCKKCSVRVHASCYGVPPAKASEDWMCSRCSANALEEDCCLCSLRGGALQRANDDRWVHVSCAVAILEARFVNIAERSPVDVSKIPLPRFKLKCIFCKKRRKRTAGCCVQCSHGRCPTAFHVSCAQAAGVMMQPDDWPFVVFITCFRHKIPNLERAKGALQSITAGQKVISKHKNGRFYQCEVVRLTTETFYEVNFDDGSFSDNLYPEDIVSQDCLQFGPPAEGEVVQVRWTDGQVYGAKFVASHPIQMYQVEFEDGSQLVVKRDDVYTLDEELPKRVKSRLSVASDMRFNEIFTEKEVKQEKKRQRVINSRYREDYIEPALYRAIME
HP1b chromo inh: blocks HP1-beta chromodomain binding to methylated histone tails; P83916; AlphaScreen HP1-beta / biotin-H3K9me3 peptide binding; Potency, µM (series often up to 114 µM), usual class: inhibitors; 390,000 tested, 0.56% active; AID 540317; note: nearly all actives have a fitted effect of over 70% in size
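HP1-beta protein (50 nM final) preincubated 30 min at room temperature with biotinylated H3(1-18)K9me3 peptide (50 nM) in PBS pH 7.4, 0.01% Tween-20, then compound added for 30 min. AlphaScreen streptavidin donor/nickel chelate acceptor beads (10 ug/mL final), 30 min dark, luminescence read.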
BAZ2B inh: blocks human BAZ2B | AlphaScreen BAZ2B-H3K14Ac peptide displacement | Potency, µM (highest dose often 114 µM), hits mostly inhibitors | AID 504333 | 360,000 tested, 4.4% active | Q9UIF8; note: nearly all actives have a fitted effect of over 60% in size
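Compounds, titrated to a top concentration of 110 uM, were incubated 30 min at room temperature with preformed BAZ2B/acetyl-K14 H3 peptide complex (50 nM each). Proximity signal was measured by AlphaScreen after 20 min with beads.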
Sfp PPTase inh: blocks B. subtilis Sfp PPTase activity; Q9F4F7; Biochemical Sfp PPTase activity, qHTS; Potency, µM, hits mostly inhibitors; 310,000 tested, 3.5% active;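 note: the enzyme is Sfp with the accession as filed and its product quenches rhodamine fluorescence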
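Fluorescence-quenching assay with 15 nM Sfp, 5 uM rhodamine-CoA and 12.5 uM BHQ-2-labelled ybbR peptide in pH 7.6 Hepes/MgCl2 buffer. Enzyme was pre-incubated with compound for 15 min at room temperature. Rate was taken from the 30-min fluorescence change (525/598 nm).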
ALOX12 inh: inhibitors of human 12S-lipoxygenase ALOX12; P18054; purified 12hLO, xylenol orange hydroperoxide absorbance; Potency, µM (highest dose often 108 µM), most hits filed as inhibitors; 580,000 tested, 1.1% active
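Purified human 12hLO at 150 nM in 25 mM Hepes, 0.01% Triton X-100, pH 7.0, preincubated 15 min at room temperature with compound. Reaction started with 40 uM arachidonic acid, 30 min at room temperature. Hydroperoxide measured by Fe-xylenol orange, 573/405 nm absorbance ratio.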
Large screens that a line does not name were inactive; ! = not active in a repeat. Calls come from the whole dose curve; as a rule, active = well fitted curve in the direction sought with a large enough effect; inconclusive = small, poorly fitted or top-dose-only effect, or another doubt; inactive = no such curve, though single readings can be large; an effect the other way counts as inactive or inconclusive.

COc1ccc(N2CCN(C(=O)c3cc(C4CC4)nn3-c3ccccc3)CC2)cc1	G9a inh inconclusive, JMJD2A Tudor 50µM, HP1b chromo inh inconclusive, BAZ2B inh 45µM (no result: Sfp PPTase inh)
Cc1cc(C)c(OCCOCCN(C)C)c(Br)c1	G9a inh 10µM, JMJD2A Tudor 25µM, HP1b chromo inh inconclusive, BAZ2B inh inconclusive
CCc1ccccc1SCc1noc(C(=O)NCC2CCCO2)c1C(=O)O (stereo unspecified)	ALOX12 inh inconclusive
CCOc1ccc(-n2c(-c3ccc(OC)cc3)cc3c2CC(C)(C)CC3=O)cc1	G9a inh 14.1µM, JMJD2A Tudor 15.8µM, BAZ2B inh 12.6µM (no result: Sfp PPTase inh)
COc1cccc2c(=O)c(SC(F)(F)C(F)C(F)(F)F)c(C)[nH]c12 (stereo unspecified)	G9a inh inconclusive
c1ccc2c(c1)Cc1cccnc1-2	none (no result: G9a inh, JMJD2A Tudor, HP1b chromo inh, BAZ2B inh, Sfp PPTase inh)
CCOc1ccc(NC(=O)COc2ccc(-n3cnnn3)cc2)cc1	none (no result: Sfp PPTase inh)
Cc1ccc(NC(=O)CCN=C2NS(=O)(=O)c3ccccc32)cc1Cl	none (no result: G9a inh, JMJD2A Tudor, HP1b chromo inh, BAZ2B inh, Sfp PPTase inh)
O=C(c1nc2ccccc2[nH]1)N1CCc2c(n(Cc3cccnc3)n(-c3ccccc3)c2=O)C1	none (no result: G9a inh, JMJD2A Tudor, HP1b chromo inh, BAZ2B inh, Sfp PPTase inh)
COc1ccc(CN2CCN(C(C)C(=O)N(C)Cc3cccc(F)c3)CC2)cc1OC (stereo unspecified)	G9a inh 2µM, JMJD2A Tudor 4.5µM, HP1b chromo inh inconclusive, BAZ2B inh 18µM, Sfp PPTase inh inconclusive
CC(=O)N(/N=C/c1ccc(C)cc1)c1nc(CCl)cs1	G9a inh 18µM, ALOX12 inh inconclusive
CC(=O)c1cccc(OCC(=O)NC2CCCCCC2)c1	G9a inh inconclusive (no result: Sfp PPTase inh)
CCN(CC)CCN(C(=O)c1ccc2c(c1)OCCO2)c1nc2cc3c(cc2s1)OCO3	JMJD2A Tudor inconclusive
COC(=O)[C@H](CC(C)C)N(Cc1cn(CC2CCCCC2)nn1)S(=O)(=O)c1ccc(F)cc1Br	ALOX12 inh 10µM (no result: G9a inh, JMJD2A Tudor, HP1b chromo inh, BAZ2B inh, Sfp PPTase inh)
CCOC(=O)c1c(C)[nH]c(C)c1S(=O)(=O)NCc1cc(C)ccc1C	G9a inh inconclusive, JMJD2A Tudor inconclusive, BAZ2B inh 50.1µM
CN(c1ccccc1)S(=O)(=O)c1ccc(NC(=O)c2cc(=O)c3ccccc3o2)cc1	none (no result: Sfp PPTase inh)
CCNC(=S)NCc1ccc2[nH]c(C)cc2c1	G9a inh 50µM, JMJD2A Tudor inconclusive, BAZ2B inh inconclusive, ALOX12 inh inconclusive
O=C(CSc1nnc(Nc2ccccc2)s1)c1ccc(Br)s1	none (no result: G9a inh, JMJD2A Tudor, HP1b chromo inh, BAZ2B inh, Sfp PPTase inh)
O=c1c2c(nc3cc(-c4ccccc4Cl)[nH]n13)CCS2	Sfp PPTase inh 22µM, ALOX12 inh 40µM (no result: G9a inh)
Cc1nn(-c2ccccc2)c2nc(N)c(C#N)c(-c3ccc(O)c(O)c3)c12	G9a inh inconclusive, JMJD2A Tudor inconclusive, BAZ2B inh inconclusive, Sfp PPTase inh inconclusive, ALOX12 inh 32µM
CCCNc1nc(Nc2ccc(C)cc2)c2cnn(C)c2n1	none (no result: G9a inh, JMJD2A Tudor, HP1b chromo inh, BAZ2B inh, Sfp PPTase inh)
COc1cc(OC)c2c(C)cc(=O)oc2c1C(CCN1CCCC(C)C1)c1ccc(N(C)C)cc1 (stereo unspecified)	JMJD2A Tudor 28.2µM, HP1b chromo inh inconclusive (no result: G9a inh, BAZ2B inh, ALOX12 inh)
FC(F)Oc1ccc(NC(=S)NCc2nc3ccccc3[nH]2)cc1	none
CCOC(=O)C1=C(O)/C(=C\c2cc(C)n(-c3ccc(F)cc3)c2C)N=C1C	G9a inh inconclusive, JMJD2A Tudor inconclusive, BAZ2B inh inconclusive, ALOX12 inh 35.5µM
O=C1CCCC2=C1C(c1ccco1)Nc1ccc3ccccc3c12 (stereo unspecified)	G9a inh 16µM, JMJD2A Tudor 40µM, HP1b chromo inh 50µM, BAZ2B inh 13µM, Sfp PPTase inh 45µM
COc1ccc(-n2nc3c(c2NC(=O)COc2ccccc2)CS(=O)(=O)C3)cc1	none
Cc1nnc(NC(=O)c2csc(NC3CC3)n2)s1	none (no result: G9a inh, JMJD2A Tudor, HP1b chromo inh, BAZ2B inh, Sfp PPTase inh)
CCOc1ccc(OCCCCNC(C)(C)C)cc1	G9a inh 22µM, JMJD2A Tudor 35µM, BAZ2B inh 50µM, Sfp PPTase inh inconclusive, ALOX12 inh inconclusive
CCN1CCN(c2oc(-c3ccc(S(=O)(=O)N(CC)CC)cc3)nc2C#N)CC1	none (no result: G9a inh, JMJD2A Tudor, HP1b chromo inh, BAZ2B inh, Sfp PPTase inh)
Cc1ccc(CNC(=O)[C@H]2CCC[C@@H](O)C2)c2cccnc12	none (no result: G9a inh, JMJD2A Tudor, HP1b chromo inh, BAZ2B inh, Sfp PPTase inh)
CSc1nc(-c2ccco2)cc(C(F)(F)F)c1C#N	G9a inh 25.1µM, ALOX12 inh inconclusive
Cc1ccc(-c2cc(C(=O)N3CCCC(C(F)(F)F)C3)c3ccccc3n2)o1 (stereo unspecified)	ALOX12 inh 7.9µM! (no result: Sfp PPTase inh)
[O-]/C(=C(\C(=S)Nc1ccccc1F)[n+]1ccccc1)c1ccc(OC(F)F)cc1	G9a inh 50µM, Sfp PPTase inh inconclusive
CC(C)(C)C1=N/C(=C/c2ccc(OC(F)F)cc2)C(=O)O1	none (no result: G9a inh, JMJD2A Tudor, HP1b chromo inh, BAZ2B inh, Sfp PPTase inh)
c1cc(-c2nnc(-c3ccncc3)o2)ccn1	none
Cc1ccc(-c2csc(N)n2)cc1	none (no result: G9a inh, BAZ2B inh, Sfp PPTase inh)
COCC(C)N=C1NN=C(c2cccs2)C(CC(=O)O)S1 (stereo unspecified)	G9a inh 50µM, Sfp PPTase inh 35µM, ALOX12 inh inconclusive
CC(C)c1nccn1S(=O)(=O)c1cc(Cl)ccc1Cl	none
COc1cccc(CNC(=O)C23CN(Cc4ccccc4)CC2C(c2ccc([N+](=O)[O-])cc2)=NO3)c1 (stereo unspecified)	G9a inh 71µM, JMJD2A Tudor inconclusive
COc1ccc(CNC(=O)CC2CCN(C(=O)c3cn(-c4ccccc4)nc3C)CC2)cc1	none (no result: G9a inh, JMJD2A Tudor, HP1b chromo inh, BAZ2B inh, Sfp PPTase inh)
O=c1c2c3c(sc2n2cnnc2n1-c1ccccc1)N(Cc1ccccc1)CCC3	G9a inh 12.6µM, JMJD2A Tudor inconclusive, Sfp PPTase inh inconclusive (no result: ALOX12 inh)
